The record followed here is PubChem BioAssay (NCATS).

Records with an inconclusive call do not appear. Values without a mark were called inactive. Calls come from the whole dose curve. Bounds are passed on as bounds.
Potency is the fitted concentration of half-maximal effect.

The experiment in a line: Cell Viability - MRC5 (AID 434).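 Note: potency reflects cytotoxicity seen as loss of intracellular ATP.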 The conditions noted are these: MRC5 lung fibroblast viability, qHTS. An excerpt: NIH Chemical Genomics Center [NCGC]
NIH Molecular Libraries Screening Centers Network [MLSCN]
National Institutes of Environmental Health Sciences [NIEHS]
National Toxicology Program [NTP]
We have developed a 1536-well cell-based assay for quantitative high throughput screening (qHTS) against a number of cell lines to determine in vitro cytotoxicity of small molecules. This particular assay uses the MRC5 cell line which is derived from normal human lung fibroblasts.
NCGC Assay Protocol Summary:
The CellTiter-Glo luminescent cell viability assay (Promega) is a homogeneous method to measure the number of viable cells in culture. The end point readout of this assay is based on quantitation of intracellular ATP, an indicator of metabolic activity, using the luciferase reaction. Luciferase catalyzes the oxidation of beetle Luciferin to oxyluciferin and light in the presence of ATP. The luminescent signal is proportional to amount of ATP present.
Using the CellTiter-Glo luminescent cell viability assay, the amount of cellular ATP was measured in the MRC5 cell line with complete culture medium following compound treatment for 40 hours. The assay was performed in opaque white Kalypsys 1536-well plates. In the screen, tamoxifen and doxorubicin were used as positive controls. Library compounds were measured for their ability to cause acute toxicity in the cell line, as reflected by a decrease in intracellular ATP levels, in a concentration-dependent manner. Data were normalized to the controls for basal activity (DMSO only) and 100% inhibition (100 uM tamoxifen). AC50 values were determined from concentration-response data modeled with the standard Hill equation.
qHTS protocol for CellTiter Glo MRC5 cellular assay
[Step] [Parameter] [Value] [Description]
1. Reagent; 5 uL; 1500 MRC5 cells/well
2. Time; 5 hr; 37 °C incubation
4. Controls; 23 nL; Tamoxifen 0.34 uM to 100 uM & Doxorubicin 0.02 nM to 100 uM
5. Time; 40 hr; 37 °C incubation
6. Reagent; 5 uL; CellTiter Glo reagent
7. Time; 20 min; Room Temperature
8. Detection; Luminescence; Viewlux plate reader
Keywords: cell viability, cytotoxicity, MRC5 cell line, luminescence, NTPHTS, NTPHTS_NCGC, NIEHS, EPA, DSSTox, MLSMR, MLSCN, NIH Roadmap, qHTS, NCGC
As for `CCCCOC(C)=O`, the Potency is more than 92 µM. For the molecule `CN(C)C(=O)Cl`, the Potency was more than 92 µM. The value for `ClCCBr` was more than 92 µM. For the molecule `CCC(Cl)[N+](=O)[O-]` (stereo not given), the Potency was more than 92 µM.

Regarding `CC(=O)NNc1ccccc1`, the Potency is more than 92 µM. The value for `ClC(Cl)(Cl)C(Cl)(Cl)Cl` was more than 92 µM; that for `Nc1ccc(Cc2ccc(N)cc2)cc1` was more than 92 µM.

For the molecule `CN(C)c1ccc(N(C)C)cc1`, the Potency was more than 92 µM. The result for `Cc1cc(-c2ccc(N)c(C)c2)ccc1N` reads more than 92 µM. The value for `CC(C)(C)c1ccccc1O` was more than 92 µM. The value for `COc1cc(-c2ccc(N)c(OC)c2)ccc1N` was more than 92 µM. As to `ClC(Cl)C(Cl)Cl`, the Potency is more than 92 µM.

As to `O=[N+]([O-])c1cc(Cl)c(Cl)cc1Cl`, the Potency was more than 92 µM.

As for `C/C=C/C=O`, the Potency is more than 92 µM. The result for `Nc1ccccc1-c1ccccc1` reads more than 92 µM. Regarding `Nc1ccc(-c2ccccc2)cc1`, the Potency is more than 92 µM. With `Nc1cc(Cl)cc(C(=O)O)c1Cl`, the Potency was more than 92 µM. The value for `O=[N+]([O-])c1ccc(Cl)cc1` was more than 92 µM; that for `ClCCCCl` was more than 92 µM; that for `ClC=CCl` was more than 92 µM.

For the molecule `Cc1cc(N=Nc2ccccc2C)ccc1N`, the Potency is more than 92 µM.

As for `Nc1c(Cl)cc([N+](=O)[O-])cc1Cl`, the Potency is more than 92 µM. For `Oc1ccc(Cl)c(Cl)c1`, the Potency is more than 92 µM. Take `C=C(C)CCl`: the Potency is more than 92 µM. The result for `CCN(CC)N=O` reads more than 92 µM. With `CCOS(C)(=O)=O`, the Potency is more than 92 µM.

For the molecule `CCCCCOC(=O)c1ccccc1C(=O)OCCCCC`, the Potency is more than 92 µM. Consider `OC[P+](CO)(CO)CO`, for which the Potency was more than 92 µM. The value for `O=[N+]([O-])c1ccc(O)c([N+](=O)[O-])c1` was more than 92 µM; that for `CC[N+](=O)[O-]` was more than 92 µM; that for `Oc1cccc(Cl)c1` was more than 92 µM.

As for `Nn1cnnc1`, the Potency is more than 92 µM.

Consider `Nc1c(Br)cc([N+](=O)[O-])cc1[N+](=O)[O-]`, for which the Potency was more than 92 µM. The value for `O=[N+]([O-])c1ccccc1O` was more than 92 µM; that for `O=C(O)c1cc(Cl)ccc1Cl` was more than 92 µM.

For the molecule `CCCCC(CC)COC(=O)c1ccc(C(=O)OCC(CC)CCCC)c(C(=O)OCC(CC)CCCC)c1` (stereo not given), the Potency is more than 92 µM. The value for `Cc1ccc(N)c(C)c1` was more than 92 µM; that for `CN(C)c1ccc(N=Nc2ccccc2)cc1` was more than 92 µM.

On to `CCN(N=O)C(N)=O`, for which the Potency was more than 92 µM. Consider `Cc1ccc(N=C=O)cc1N=C=O`, for which the Potency was more than 92 µM.
